Laboratory results taken from PubChem BioAssay AID1159580 (chemical genetic matrix, 2015).
Several values for one entry are separate records, joined by “and”; a condition that tells them apart may be missing. Equal entries are not always repeated. In all, about 5,500 compounds went through this assay and about 2,000 (36%) were called active. Inconclusive results (about 18%) are left out. Cut-off read from the data, not from the text of the source: active = normalized growth mostly below about 0.91 (no sharp cut-off); inconclusive = no clear call, values can overlap the other calls; inactive = mostly above about 0.92. The list shows a part of the results.

Assay: chemical genetic growth profiling, strain panel (AID 1159580);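 note: tested at 20 µM; growth read once vehicle control cultures reached saturation at 30 °C; 1 = growth at the plate median or of vehicle wells; lower values mean less growth of the strain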
Details: S. cerevisiae deletion strains, growth OD

Measured: normalized growth

Cc1c(O)c(O)cc2c1CC=C1[C@@]2(C)CC[C@@]2(C)C3C[C@](C)(C(=O)O)CC[C@]3(C)CC[C@]12C (stereo partly drawn)
active: locus YAL021C, strain ccr4, active compounds read low 0.711 | locus YAL026C, strain drs2, active compounds read low 0.422 | locus YAL030W, strain snc1, active compounds read low 0.541 | locus YBL061C, strain skt5, active compounds read low 0.533 | locus YBR009C, strain hhf1, active compounds read low 0.265 | locus YBR023C, strain chs3, active compounds read low 0.471 | locus YBR171W, strain sec66, active compounds read low 0.842 | locus YBR231C, strain swc5, active compounds read low 0.326 | locus YBR279W, strain paf1, active compounds read low 0.41 | locus YCL011C, strain gbp2, active compounds read low 0.377 | locus YCL016C, strain dcc1, active compounds read low 0.571 | locus YCL061C, strain MRC1, active compounds read low 0.635 | locus YCL069W, strain vba3, active compounds read low 0.668 | locus YCR088W, strain abp1, active compounds read low 0.738 | locus YDL005C, strain med2, active compounds read low 0.413 | locus YDL040C, strain nat1, active compounds read low 0.738 | locus YDL192W, strain arf1, active compounds read low 0.889 | locus YDR001C, strain nth1, active compounds read low 0.766 | locus YDR069C, strain doa4, active compounds read low 0.459 | locus YDR137W, strain rgp1, active compounds read low 0.269 | locus YDR159W, strain sac3, active compounds read low 0.465 | locus YDR162C, strain NBP2, active compounds read low 0.803 | locus YDR195W, strain ref2 0.548 | locus YDR297W, strain sur2, active compounds read low 0.479 | locus YDR318W, strain mcm21, active compounds read low 0.917 | locus YDR334W, strain swr1, active compounds read low 0.338 | locus YDR335W, strain msn5, active compounds read low 0.698 | locus YDR392W, strain spt3, active compounds read low 0.125 | locus YEL003W, strain gim4, active compounds read low 0.416 | locus YEL037C, strain rad23, active compounds read low 0.71 | locus YEL061C, strain CIN8 (second series), active compounds read low 0.701 | locus YEL061C, strain CIN8, active compounds read low 0.906 | locus YER015W, strain faa2, active compounds read low 0.491 | locus YER016W, strain bim1, active compounds read low 0.612 | locus YER111C, strain swi4, active compounds read low 0.581 | locus YER155C, strain BEM2 (second series), active compounds read low 0.348 | locus YER155C, strain BEM2, active compounds read low 0.767 | locus YFR010W, strain ubp6, active compounds read low 0.561 | locus YGL167C, strain pmr1, active compounds read low 0.738 | locus YGL173C, strain kem1, active compounds read low 0.31 | locus YGL227W, strain vid30, active compounds read low 0.854 | locus YGL240W, strain doc1, active compounds read low 0.605 | locus YGL248W, strain PDE1, active compounds read low 0.845 | locus YGL253W, strain hxk2, active compounds read low 0.37 | locus YHR013C, strain ard1, active compounds read low 0.203 | locus YHR027C, strain rpn1, active compounds read low 0.45 | locus YHR129C, strain ARP1, active compounds read low 0.838 | locus YHR142W, strain chs7, active compounds read low 0.387 | locus YIL066C, strain RNR3, active compounds read low 0.801 | locus YJL092W, strain hpr5, active compounds read low 0.686 | locus YJL095W, strain BCK1 (second series), active compounds read low 0.405 | locus YJL095W, strain BCK1, active compounds read low 0.784 and 0.865 | locus YJL115W, strain asf1, active compounds read low 0.741 | locus YJL129C, strain trk1, active compounds read low 0.482 | locus YJL154C, strain vps35, active compounds read low 0.689 | locus YJL164C, strain tpk1, active compounds read low 0.289 | locus YJL166W, strain qcr8, active compounds read low 0.233 | locus YJL187C, strain SWE1, active compounds read low 0.457 | locus YKL068W, active compounds read low 0.941 | locus YKL085W, strain MDH1 (second series), active compounds read low 0.919 | locus YKL085W, strain MDH1, active compounds read low 0.919 | locus YKL160W, strain elf1, active compounds read low 0.386 | locus YKR001C, strain vps1, active compounds read low 0.728 | locus YKR026C, strain gcn3, active compounds read low 0.804 | locus YKR091W, strain srl3, active compounds read low 0.8 | locus YLL001W, strain dnm1, active compounds read low 0.617 | locus YLL026W, active compounds read low 0.496 | locus YLL041C, strain sdh2, active compounds read low 0.645 | locus YLR027C, strain aat2, active compounds read low 0.433 | locus YLR039C, strain RIC1, active compounds read low 0.616 | locus YLR113W, strain HOG1, active compounds read low 0.651 | locus YLR221C, strain rsa3, active compounds read low 0.4 | locus YLR258W, strain gsy2, active compounds read low 0.398 | locus YLR262C, strain YPT6 (second series), active compounds read low 0.186 | locus YLR320W, strain mms22, active compounds read low 0.221 | locus YLR330W, strain CHS5, active compounds read low 0.877 | locus YLR342W, strain FKS1, active compounds read low 0.561 | locus YLR357W, strain rsc2, active compounds read low 0.657 | locus YLR370C, strain arc18, active compounds read low 0.63 | locus YLR384C, strain iki3, active compounds read low 0.885 | locus YLR418C, strain cdc73, active compounds read low 0.645 | locus YML120C, strain ndi1, active compounds read low 0.568 | locus YMR058W, strain fet3, active compounds read low 0.0953 | locus YMR125W, strain sto1, active compounds read low 0.483 | locus YMR129W, active compounds read low 0.764 | locus YMR205C, strain PFK2, active compounds read low 0.364 | locus YMR231W, strain pep5, active compounds read low 0.361 | locus YNL071W, strain lat1, active compounds read low 0.0934 | locus YNL209W, strain ssb2, active compounds read low 0.376 | locus YNL248C, strain rpa49, active compounds read low 0.741 | locus YNL307C, strain MCK1, active compounds read low 0.822 | locus YNR049C, strain mso1, active compounds read low 0.72 | locus YOR001W, strain rrp6, active compounds read low 0.683 | locus YOR070C, strain gyp1, active compounds read low 0.393 | locus YOR080W, strain dia2, active compounds read low 0.697 | locus YOR083W, strain WHI5, active compounds read low 0.656 | locus YOR106W, strain vam3, active compounds read low 0.331 | locus YOR184W, strain ser1, active compounds read low 0.812 | locus YOR265W, strain rbl2, active compounds read low 0.479 | locus YOR270C, strain vph1, active compounds read low 0.273 | locus YOR290C, strain snf2, active compounds read low 0.434 | locus YPL051W, strain arl3, active compounds read low 0.248 | locus YPL055C, strain LGE1, active compounds read low 0.755 | locus YPL078C, strain atp4, active compounds read low 0.62 | locus YPL106C, strain sse1, active compounds read low 0.507 | locus YPL240C, strain hsp82, active compounds read low 0.417
inactive: locus YBR021W, strain FUR4, active compounds read low 1 | locus YBR229C, strain ROT2, active compounds read low 0.966 | locus YCL029C, strain bik1, active compounds read low 0.947 | locus YDL035C, strain GPR1, active compounds read low 0.872 | locus YDL074C, strain BRE1, active compounds read low 0.797 | locus YDL101C, strain DUN1, active compounds read low 0.924 | locus YDL185W, strain tfp1, active compounds read low 1.01 | locus YDR101C, strain arx1, active compounds read low 0.962 | locus YDR150W, strain NUM1, active compounds read low 0.959 | locus YDR388W, active compounds read low 0.962 | locus YDR502C, strain sam2, active compounds read low 0.929 | locus YER110C, active compounds read low 1 | locus YER167W, strain BCK2, active compounds read low 0.921 | locus YGL078C, strain dbp3, active compounds read low 0.977 | locus YGL086W, strain mad1, active compounds read low 0.936 | locus YGR135W, strain pre9, active compounds read low 0.936 | locus YGR252W, strain gcn5, active compounds read low 0.873 | locus YHR030C, strain SLT2, active compounds read low 0.947 and 0.918 | locus YHR079C, strain IRE1 (second series), active compounds read low 0.976 | locus YHR079C, strain IRE1, active compounds read low 0.945 | locus YHR094C, strain hxt1, active compounds read low 0.988 | locus YHR200W, strain rpn10, active compounds read low 0.964 | locus YIL073C, strain SPO22, active compounds read low 0.863 | locus YIL125W, strain kgd1, active compounds read low 0.942 | locus YIR030C, strain dcg1, active compounds read low 0.958 | locus YJL134W, strain LCB3, active compounds read low 0.967 | locus YJL168C, strain set2, active compounds read low 0.979 | locus YJL187C, strain SWE1 (second series), active compounds read low 0.897 | locus YJR043C, strain POL32, active compounds read low 0.914 | locus YJR066W, strain TOR1, active compounds read low 0.901 | locus YKL009W, strain mrt4, active compounds read low 0.986 | locus YLR058C, strain SHM2, active compounds read low 0.894 | locus YLR102C, strain apc9, active compounds read low 0.984 | locus YLR262C, strain YPT6, active compounds read low 0.609 | locus YLR268W, strain sec22, active compounds read low 0.891 | locus YLR342W, strain FKS1 (second series), active compounds read low 0.868 | locus YLR371W, strain rom2, active compounds read low 0.912 | locus YML016C, strain PPZ1, active compounds read low 0.927 | locus YML032C, strain rad52, active compounds read low 0.96 | locus YML124C, strain tub3, active compounds read low 0.971 | locus YMR078C, strain ctf18, active compounds read low 0.984 | locus YMR223W, strain ubp8, active compounds read low 0.906 | locus YMR307W, strain GAS1, active compounds read low 0.782 | locus YNL067W, strain RPL9B, active compounds read low 0.918 | locus YNL183C, strain NPR1, active compounds read low 0.837 | locus YNL233W, strain BNI4, active compounds read low 0.873 | locus YNL250W, strain rad50, active compounds read low 0.972 | locus YNL271C, strain bni1, active compounds read low 0.991 | locus YNL298W, strain CLA4, active compounds read low 1.01 | locus YNL322C, strain KRE1 (second series), active compounds read low 0.935 | locus YNL322C, strain KRE1, active compounds read low 0.937 | locus YNR052C, strain pop2, active compounds read low 0.977 | locus YOL012C, strain htz1 0.648 | locus YOL147C, strain pex11, active compounds read low 0.976 | locus YOR061W, strain CKA2, active compounds read low 0.934 | locus YOR069W, strain VPS5, active compounds read low 0.945 | locus YOR136W, strain idh2, active compounds read low 1 | locus YOR144C, strain elg1, active compounds read low 0.977 | locus YOR231W, strain MKK1, active compounds read low 0.917 | locus YOR316C, strain cot1, active compounds read low 0.981 | locus YPL241C, strain CIN2, active compounds read low 0.96 | locus YPL256C, strain CLN2, active compounds read low 0.856 | locus YPR119W, strain clb2, active compounds read low 0.979 | locus YPR141C, strain kar3, active compounds read low 0.956 | locus YPR163C, strain tif3, active compounds read low 0.924 | locus YPR167C, strain met16, active compounds read low 0.948 | strain wtn01, active compounds read low 0.93
